Measurements taken from ChEMBL document CHEMBL3988442, “University of Dundee, Small-Polar-MMV Screening Library” (2021).

Each molecule was assayed against AMP-activated protein kinase, AMPK (Homo sapiens) (UniProt P54646+O43741+P54619+Q9UGJ0+Q9Y478+Q13131+Q9UGI9) (assay: AMP-dependent Kinase enzyme assay. An in vitro enzyme assay that detects ADP turnover that is directly proportional to AMPK activity. This uses naive AMPK that is activated during the assay with MK-8722). Conditions: 30 µM.
Type: functional
Parameters: scale not given: direction of the effect not stated beside the values
With `CN(Cc1ccccc1)c1cnn(CC2COCCO2)c(=O)c1` (stereo not given) the Percent Effect was 10.8%. Work on `Cc1nc(NC(=O)NCCCN2CCC(C(N)=O)CC2)sc1C` yielded a Percent Effect of 6.51%. `CCC1(CC)CC(=O)N(CC(O)c2ccc(F)cc2)C1=O` (stereo not given) showed a Percent Effect of 8.69%. `NC(=O)C1CCN(c2ncccc2C(=O)N2CCc3ccccc32)C1` (stereo not given) gave a Percent Effect of 2.58%. `COc1ccc(-n2cccn2)c(CN2CCOCC(CN(C)C)C2)c1` (stereo not given) gave a Percent Effect of 1.67%. For `CSc1nccc(N2CCC3(CCCN(Cc4ccc(F)cc4)C3)C2)n1` (stereo not given), the Percent Effect was 3.61%. With `Cc1nccc(CNC(=O)NC(c2ncc(C)s2)C2CC2)n1` (stereo not given) the Percent Effect was 0.262%. `Cc1ncsc1C(=O)N1CC[C@@]2(O)CCN(C(=O)N3CCCC3)C[C@H]2C1` showed a Percent Effect of -1.97%. For `O=C(Nc1ccc(-n2ccc(C(=O)O)n2)cc1)c1ccccc1`, the Percent Effect was 4.07%. Molecule `CCNC(=O)NCc1ccc(-n2ccc(C(F)(F)F)n2)cc1` has a Percent Effect of -2.79%. For `O=C(NCc1nccs1)N1CCOC(c2ccccc2Cl)C1` (stereo not given), the Percent Effect was 4.45%. Molecule `COCc1nc2cc3c(cc2c(=O)o1)OCCCO3` has a Percent Effect of -7.41%. With `Cc1nnc(-c2cccc(C#N)c2)n1C1CCN(C(C)C)C1=O` (stereo not given) the Percent Effect was 7.44%. Work on `COC(=O)c1sc(C(NC(=O)c2ccccc2)C2CC2)nc1C` (stereo not given) yielded a Percent Effect of -2.15%. In the case of `O=S(=O)(N1CCOCC1)N1CCCCC1CCn1cccn1` (stereo not given), the Percent Effect is reported as 29.5%. `CC(C)(C)c1nc(CN2CCCC2c2nnc3ccccn23)no1` (stereo not given) gave a Percent Effect of 6.67%. `Cc1n[nH]c(C)c1CCc1n[nH]c(=O)n1Cc1cccs1` gave a Percent Effect of -7.17%. For `CCN1CCN(c2ncnc3c2CCN(C(=O)C2CC2)C3)CC1`, the Percent Effect was -7.12%. In the case of `FC(F)(F)c1ccnc(N2CCC(c3nccn3CC3CC3)CC2)n1`, the Percent Effect is reported as 19.6%. Work on `Cc1ncsc1C(=O)N[C@@H](Cc1ccccc1)C(N)=O` yielded a Percent Effect of 8.09%.
